Experimental data as given in the supplement of paper PMC6135742.
Where a name gives a salt, the structure may show the parent alone. ± gives the standard deviation of the averaged measurements. Over roughly 2,600 compounds, “MBP+ mature oligodendrocyte number relative to DMSO vehicle control” has its median near -0.34; the highest 2% begin near 13. The sample as a whole holds a higher share of the highest values than the screen did.

The compounds below were run on jimpy (Plp1 jimpy) mouse iPSC-derived oligodendrocyte progenitor cells (assay: MBP+ mature oligodendrocyte number relative to DMSO vehicle control (SDs above negative control mean); higher = more surviving jimpy oligodendrocytes (rescue)). Details: 10 µM; 3 days.
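Note: 10 µM single dose with 3-day oligodendrocyte differentiation.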

**Q.** For O=C(/C=C/c1ccc(CN(CCO)CCc2c[nH]c3ccccc23)cc1)NO [LAQ824 (Dacinostat)], which “MBP+ mature oligodendrocyte number” value is on record?
**A.** < -6.7

**Q.** Which “MBP+ mature oligodendrocyte number” value does the source give for CC(C)(C)[N+]([O-])=Cc1ccc(S(=O)(=O)O)cc1S(=O)(=O)O here?
**A.** 2.35

**Q.** For CC(C)c1cc(-c2ccc(F)c3ccccc23)nc(N)n1, which “MBP+ mature oligodendrocyte number” value is on record?
**A.** 6.85

**Q.** Nc1ccc2ncnc(NCCc3ccc(Oc4ccccc4)cc3)c2c1 was tested. Which “MBP+ mature oligodendrocyte number” value did it give?
**A.** < -6.35

**Q.** N#C/C(=C1/SC[C@@H](c2ccc(Cl)cc2Cl)S1)n1ccnc1 [Luliconazole] was tested. Which “MBP+ mature oligodendrocyte number” value did it give?
**A.** 19.8

**Q.** How did the “MBP+ mature oligodendrocyte number” value turn out when CC(=O)OCC(=O)[C@@]1(O)CC[C@H]2[C@@H]3CCC4=CC(=O)CC[C@]4(C)[C@H]3C(=O)C[C@@]21C [Cortisone 21-acetate] was run?
**A.** -0.825

**Q.** For CC(=O)S[C@@H]1CC2=CC(=O)CC[C@]2(C)[C@H]2CC[C@@]3(C)[C@@H](CC[C@@]34CCC(=O)O4)[C@H]12 [Spironolactone], which “MBP+ mature oligodendrocyte number” value is on record?
**A.** 1.84 ± 1.7

**Q.** How did the “MBP+ mature oligodendrocyte number” value turn out when CC(=O)O[C@]1(C(C)=O)CC[C@H]2[C@@H]3C[C@H](C)C4=CC(=O)CC[C@]4(C)[C@H]3CC[C@@]21C [Medroxyprogesterone acetate] was run?
**A.** 16.5

**Q.** CC(=O)O[C@]1(C(C)=O)CC[C@H]2[C@@H]3C[C@H](C)C4=CC(=O)C=C[C@]4(C)[C@@]3(F)[C@@H](O)C[C@@]21C [Fluorometholone Acetate] was tested. Which “MBP+ mature oligodendrocyte number” value did it give?
**A.** 10.3

**Q.** For CC(=O)O[C@]1(C(C)=O)CC[C@H]2[C@@H]3C=C(Cl)C4=CC(=O)[C@@H]5C[C@@H]5[C@]4(C)[C@H]3CC[C@@]21C [Cyproterone acetate], which “MBP+ mature oligodendrocyte number” value is on record?
**A.** 3.38

**Q.** How did the “MBP+ mature oligodendrocyte number” value turn out when CC(=O)OCC(=O)[C@@]1(O)CC[C@H]2[C@@H]3CCC4=CC(=O)CC[C@]4(C)[C@H]3C(=O)C[C@@]21C [Cortisone acetate] was run?
**A.** -0.164

**Q.** With C[C@]12CCC(=O)C=C1CC[C@@H]1[C@@H]2CC[C@@]2(C)[C@H]1CC[C@]2(O)C(=O)CO [Cortexolone] as the compound, how does the “MBP+ mature oligodendrocyte number” value read?
**A.** 0.431

**Q.** Which “MBP+ mature oligodendrocyte number” value does the source give for CC(=O)O[C@]1(C(C)=O)CC[C@H]2[C@@H]3C=C(C)C4=CC(=O)CC[C@]4(C)[C@H]3CC[C@@]21C [Megestrol Acetate] here?
**A.** 15.4

**Q.** CC(=O)O[C@]1(C(C)=O)CC[C@H]2[C@@H]3C=C(Cl)C4=CC(=O)[C@@H]5C[C@@H]5[C@]4(C)[C@H]3CC[C@@]21C [Cyproterone Acetate] was tested. Which “MBP+ mature oligodendrocyte number” value did it give?
**A.** 21.5

**Q.** With CC(C)CCN1c2nc(Nc3cc(F)c(O)c(F)c3)ncc2N(C)C(=O)C1C (stereo unspecified) as the compound, how does the “MBP+ mature oligodendrocyte number” value read?
**A.** < -6.01

**Q.** How did the “MBP+ mature oligodendrocyte number” value turn out when O=C(O)CP(=O)(O)O [Phosphonoacetic acid] was run?
**A.** -0.64

**Q.** How did the “MBP+ mature oligodendrocyte number” value turn out when O=C(O)c1cc(=O)c2c(Cl)cc(Cl)cc2[nH]1 [5,7-Dichlorokynurenic acid] was run?
**A.** -0.544

**Q.** How did the “MBP+ mature oligodendrocyte number” value turn out when COC(=O)C1=CO[C@@H](O)[C@@H]2C(CO)=CC[C@H]12 [Genipin] was run?
**A.** 3.27 ± 0.9

**Q.** How did the “MBP+ mature oligodendrocyte number” value turn out when C=CC(=O)Nc1cccc(Nc2nc(Nc3ccc(Oc4ccnc(C(=O)NC)c4)cc3)ncc2F)c1 was run?
**A.** -6.27

**Q.** Which “MBP+ mature oligodendrocyte number” value does the source give for CN1CCN(C(=O)c2cc3cc(Cl)ccc3[nH]2)CC1 here?
**A.** 1.14

**Q.** N[C@@H](CC(=O)N1CCn2c(nnc2C(F)(F)F)C1)Cc1cc(F)c(F)cc1F [Sitagliptin phosphate monohydrate] was tested. Which “MBP+ mature oligodendrocyte number” value did it give?
**A.** 0.184

**Q.** Which “MBP+ mature oligodendrocyte number” value does the source give for NCCOc1cc(C(=O)Nc2cc(OCCN)c3ccccc3n2)nc(C(=O)Nc2cc(OCCN)c3ccccc3n2)c1 [Pyridostatin trifluoroacetate salt] here?
**A.** -3.78

**Q.** COc1ccccc1CN[C@H]1CCCN[C@H]1c1ccccc1 was tested. Which “MBP+ mature oligodendrocyte number” value did it give?
**A.** -0.711

**Q.** CSc1c(C)c(SC)n2ccncc12 [Oltipraz metabolite M2] was tested. Which “MBP+ mature oligodendrocyte number” value did it give?
**A.** -2.35

**Q.** How did the “MBP+ mature oligodendrocyte number” value turn out when CC(C)NC[C@H](O)COc1ccc(CCOCC2CC2)cc1 [Levobetaxolol HCl] was run?
**A.** 9.7

**Q.** CN(C)C(=O)Nc1cccc(-c2ccc(N(C)C)cc2)c1 [Atglistatin] was tested. Which “MBP+ mature oligodendrocyte number” value did it give?
**A.** 6.21

**Q.** For COc1cc2c[n+](C)c3c4cc5c(cc4ccc3c2cc1OC)OCO5 [Nitidine chloride], which “MBP+ mature oligodendrocyte number” value is on record?
**A.** < -4.47

**Q.** N#CC1(c2ccc(NC(=O)c3cccnc3NCc3ccncc3)cc2)CCCC1 [Apatinib] was tested. Which “MBP+ mature oligodendrocyte number” value did it give?
**A.** 2.86

**Q.** How did the “MBP+ mature oligodendrocyte number” value turn out when COc1ccc(CNCc2cccc3ccccc23)cc1 was run?
**A.** -1.56

**Q.** With CN(C/C=C/C#CC(C)(C)C)Cc1cccc2ccccc12 [Terbinafine] as the compound, how does the “MBP+ mature oligodendrocyte number” value read?
**A.** 1.87

**Q.** CN(Cc1ccc(C(C)(C)C)cc1)Cc1cccc2ccccc12 [Butenafine HCl] was tested. Which “MBP+ mature oligodendrocyte number” value did it give?
**A.** 21.1

**Q.** How did the “MBP+ mature oligodendrocyte number” value turn out when CN(C/C=C/C#CC(C)(C)C)Cc1cccc2ccccc12 [Terbinafine HCl] was run?
**A.** 4.54

**Q.** For CCC(=O)OCC(=O)[C@@]1(OC(=O)CC)[C@@H](C)C[C@H]2[C@@H]3CCC4=CC(=O)C=C[C@]4(C)[C@@]3(Cl)[C@@H](O)C[C@@]21C [Beclomethasone dipropionate], which “MBP+ mature oligodendrocyte number” value is on record?
**A.** 7.8

**Q.** Which “MBP+ mature oligodendrocyte number” value does the source give for CCC(=O)O[C@]1(C(=O)SCF)[C@H](C)C[C@H]2[C@@H]3C[C@H](F)C4=CC(=O)C=C[C@]4(C)[C@@]3(F)[C@@H](O)C[C@@]21C [Fluticasone propionate] here?
**A.** 8.9

**Q.** With C[C@@H]1C[C@H]2[C@@H]3C[C@H](F)C4=CC(=O)C=C[C@]4(C)[C@@]3(F)[C@@H](O)C[C@]2(C)[C@@]1(O)C(=O)CO [Flumethasone] as the compound, how does the “MBP+ mature oligodendrocyte number” value read?
**A.** 8.94

**Q.** With CCC(=O)O[C@]1(C(=O)CCl)[C@@H](C)C[C@H]2[C@@H]3C[C@H](F)C4=CC(=O)C=C[C@]4(C)[C@@]3(F)[C@@H](O)C[C@@]21C [Halobetasol Propionate] as the compound, how does the “MBP+ mature oligodendrocyte number” value read?
**A.** 21.4

**Q.** CCC(=O)O[C@]1(C(=O)CCl)[C@@H](C)C[C@H]2[C@@H]3CCC4=CC(=O)C=C[C@]4(C)[C@@]3(F)[C@@H](O)C[C@@]21C [Clobetasol propionate] was tested. Which “MBP+ mature oligodendrocyte number” value did it give?
**A.** 12.8

**Q.** How did the “MBP+ mature oligodendrocyte number” value turn out when C[C@H]1C[C@H]2[C@@H]3CCC4=CC(=O)C=C[C@]4(C)[C@@]3(F)[C@@H](O)C[C@]2(C)[C@@]1(O)C(=O)CO [Betamethasone] was run?
**A.** 6.53 ± 6.4

**Q.** Which “MBP+ mature oligodendrocyte number” value does the source give for CO[C@H]1C(=O)[C@]2(C)[C@@H](OC)C[C@H]3OC[C@@]3(OC(C)=O)[C@H]2[C@H](OC(=O)c2ccccc2)[C@]2(O)C[C@H](OC(=O)[C@H](O)[C@@H](NC(=O)OC(C)(C)C)c3ccccc3)C(C)=C1C2(C)C [Cabazitaxel] here?
**A.** -3.71

**Q.** How did the “MBP+ mature oligodendrocyte number” value turn out when C=CCN1CCc2c(cc(O)c(O)c2Br)[C@@H](c2ccccc2)C1 [R(+)-6-Bromo-APB hydrobromide] was run?
**A.** -2.95

**Q.** Which “MBP+ mature oligodendrocyte number” value does the source give for Cc1ccc(C(=O)NCCCCCC(=O)Nc2ccccc2N)cc1 here?
**A.** -5.76
